Laboratory results as given in ChEMBL document CHEMBL3433997, “St. Jude Leishmania screening dataset” (2016).

What follows are compounds tested against Solute carrier family 2, facilitated glucose transporter member 1 (Homo sapiens) (UniProt P11166) (assay: ST_JUDE_LEISH: Cytotoxicity at 2uM final concentration against transgenic Leishmania Mexicana promastigotes LmGLUT1 that are glucose transport deficient and complemented with the human glucose transporter GLUT1. Activity is measured by DNA content using SYBR green in vitro).
Assay type: functional

Chain of Solute carrier family 2, facilitated glucose transporter member 1 (Homo sapiens) (P11166 whole entry): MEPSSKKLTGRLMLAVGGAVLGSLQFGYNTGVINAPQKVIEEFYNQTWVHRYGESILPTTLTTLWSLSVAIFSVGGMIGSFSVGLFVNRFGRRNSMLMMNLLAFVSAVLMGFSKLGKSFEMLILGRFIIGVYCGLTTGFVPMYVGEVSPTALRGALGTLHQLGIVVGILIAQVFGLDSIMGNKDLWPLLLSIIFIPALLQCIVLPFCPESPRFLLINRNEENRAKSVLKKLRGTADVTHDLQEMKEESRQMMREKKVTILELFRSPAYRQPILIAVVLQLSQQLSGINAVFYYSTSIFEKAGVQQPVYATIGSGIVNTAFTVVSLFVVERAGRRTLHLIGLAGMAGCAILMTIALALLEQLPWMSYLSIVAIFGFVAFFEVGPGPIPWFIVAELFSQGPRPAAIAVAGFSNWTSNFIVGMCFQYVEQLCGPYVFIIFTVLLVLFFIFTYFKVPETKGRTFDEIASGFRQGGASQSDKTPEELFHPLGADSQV

SMILES | inhibition [%]
CCC(C)NS(=O)(=O)c1ccc2nc(Nc3ccc(C)c(Cl)c3)n(C(C)C(C)C)c2c1 (stereo not given) | 2.38
Clc1ccc2c(NN=Cc3ccccc3)ccnc2c1 | 7.48
COc1cc2nc(Nc3ccc4c(cnn4Cc4ccccc4)c3)nc(Nc3ccc4c(cnn4Cc4ccccc4)c3)c2cc1OC | 2.6
Cn1nc2ccc3ccccc3c2nc1=N | 59.2
Cc1cccc2nc(-c3ccc(-c4ccc(NC(=O)NCc5cccc(F)c5)cc4)s3)[nH]c12 | 7.99
CN(C)C1CCN(Cc2ccc(N3CCN(Cc4cccc5[nH]ccc45)CC3)nc2)CC1 | 2.41
Cc1cc(O)c(C(C)C)cc1C1(c2cc(C(C)C)c(O)cc2C)OC(=O)c2ccccc21 | 8.43
O=C(Nc1cccc(CN2CCCN(Cc3ccc(O)cc3)CC2)c1)c1ccc2ccccc2n1 | 2.74
Cc1nc(C)n(CC(=O)Nc2cccc(-c3cccc(-c4nc5cc(C(F)(F)F)ccc5[nH]4)c3)c2)n1 | 10.2
CN(C)CC1CCCN1Cc1ccccc1-c1cnn(C)c(=O)c1Oc1cccc(C#N)c1 (stereo not given) | 1.03
Cc1c(C(=O)N2CCCC(C(F)(F)F)C2)sc2cccc(F)c12 (stereo not given) | 8.1
O=C(Nc1cccc(-c2ccc(CN3CCCC3)cc2)c1)c1ccc(Cl)cc1 | 3.03
CC(C)[C@H](NC(=O)c1ccc(O)c(-c2ccc(Cl)c(Cl)c2)c1)C(=O)NCCN1CCOCC1 | 2.3
CCNc1cc(C(=O)N[C@@H](Cc2ccccc2)[C@H](O)CNC(C)Cc2cccc(Cl)c2)cc(N2CCCCS2(=O)=O)c1 (stereo not given in full) | 0.81
CCN(CC)Cc1cc(Nc2c3ccc(Cl)cc3nc3cccc(OC)c23)ccc1O | 7.41
